In PubChem BioAssay (NCI):
Compounds without any hit were thinned out: in the full panel of roughly 79,000, 15% have a hit. Calls of active or inactive are those of the source. Rule as the data show it: active = growth inhibition above about 70%; inactive = the rest.

Experiments:
[1] = NCI Yeast Anticancer Drug Screen. Data for the wt1 strain (AID 149);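 also: 0% = growth of vehicle-treated wt1 cultures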; settings: S. cerevisiae wt1 strain (SPY 50644) growth inhibition, stronger effect = higher value
In short: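 Measured: growth of wt1 yeast under compound versus vehicle treatment, reported as inhibition.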

[2] = NCI Yeast Anticancer Drug Screen. Data for the rad50EPP+ strain (AID 151);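 also: 0% = growth of vehicle-treated control cultures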; settings: S. cerevisiae rad50 mutant strain, stronger effect = higher value
In short: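 Exposing the rad50EPP+ strain to each compound, growth was compared with vehicle-only cultures to give inhibition.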

[3] = NCI Yeast Anticancer Drug Screen. Data for the mgt1 strain (AID 153); settings: S. cerevisiae mgt1 mutant growth inhibition, stronger effect = higher value
In short: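 Genetically defined yeast (mgt1) treated with compound; inhibition of growth expressed against vehicle-treated controls.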

[4] = NCI Yeast Anticancer Drug Screen. Data for the rad50 strain (AID 155);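 also: 0% = growth of vehicle-only cultures of the same strain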; settings: S. cerevisiae rad50 strain growth inhibition, stronger effect = higher value
In short: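 Growth of the mutant yeast was measured after compound exposure and referenced to vehicle-treated cultures.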

[5] = NCI Yeast Anticancer Drug Screen. Data for the mec2-1 strain (AID 157); settings: S. cerevisiae mec2-1 strain, stronger effect = higher value
In short: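 Readout is yeast growth inhibition, normalised to vehicle-treated controls, in the mec2-1 strain exposed to compound.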

[6] = NCI Yeast Anticancer Drug Screen. Data for the rad14 strain (AID 159);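 also: 0% = growth of vehicle-treated control cultures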; settings: S. cerevisiae rad14 strain growth inhibition, stronger effect = higher value
In short: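 Here, inhibition of yeast growth was measured after compound exposure, using a strain with a genetic defect in DNA damage repair and vehicle-treated cultures as the reference.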

[7] = NCI Yeast Anticancer Drug Screen. Data for the sgs1 mgt1 strain (AID 161);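 also: 0% = growth of cultures given vehicle only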; settings: S. cerevisiae sgs1 mgt1 strain, stronger effect = higher value
In short: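 Percent growth inhibition was derived by comparing compound-exposed mutant yeast with vehicle-exposed cultures. The strain carries alterations in DNA damage repair.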

[8] = NCI Yeast Anticancer Drug Screen. Data for the CLN2oe strain (AID 163);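 also: 0% = growth of vehicle-only control cultures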; settings: S. cerevisiae CLN2oe strain, stronger effect = higher value
In short: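 Values reflect how much compound exposure reduced yeast growth, referenced to vehicle-exposed cells. Assay organism is a strain with a defined genetic change affecting cell-cycle control.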

[9] = NCI Yeast Anticancer Drug Screen. Data for the cln2 rad14 strain (AID 165);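 also: 0% = growth equal to vehicle treated cultures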; settings: S. cerevisiae cln2 rad14 strain, stronger effect = higher value
In short: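 Relative to vehicle controls, growth inhibition of compound-treated cln2 rad14 yeast was recorded.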

[10] = NCI Yeast Anticancer Drug Screen. Data for the bub3 strain (AID 167); settings: S. cerevisiae bub3 mutant strain, stronger effect = higher value
In short: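 Whole-cell yeast assay. The mutant strain was incubated with compounds, and growth inhibition was determined by comparison with vehicle-treated cells.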

[11] = NCI Yeast Anticancer Drug Screen. Data for the wt2 strain (AID 169);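 also: 0% = growth of vehicle-treated yeast cultures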; settings: S. cerevisiae wt2 strain growth inhibition, stronger effect = higher value
In short: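 Values express reduction in yeast growth under compound treatment, referenced to vehicle-treated cells.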

[12] = NCI Yeast Anticancer Drug Screen. Data for the mlh1 strain (AID 171);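 also: 0% = growth of vehicle-treated control cultures of the same strain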; settings: S. cerevisiae mlh1 strain growth inhibition, stronger effect = higher value
In short: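 Steps: expose the defined-mutant yeast strain to compound; expose a parallel culture to vehicle; measure growth; express compound effect as inhibition relative to the vehicle culture.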

[13] = NCI Yeast Anticancer Drug Screen. Data for the sgs1 strain (AID 173);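 also: 0% = growth of vehicle-only control cultures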; settings: S. cerevisiae sgs1 mutant, stronger effect = higher value
In short: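 Treat defined-mutant yeast with compound; measure growth; calculate inhibition relative to vehicle-treated cells.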

[14] = NCI Yeast Anticancer Drug Screen. Data for the mlh1 rad18 strain (AID 175); settings: S. cerevisiae mlh1 rad18 strain growth inhibition, stronger effect = higher value
In short: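 Test agents were incubated with a yeast strain of defined genotype (DNA damage repair defect). Inhibition of growth was derived by comparison with vehicle-exposed cultures.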

[15] = NCI Yeast Anticancer Drug Screen. Data for the rad18 strain (AID 177); settings: S. cerevisiae rad18 mutant growth inhibition, stronger effect = higher value
In short: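 A genetically defined yeast mutant impaired in DNA damage repair was treated with test compounds, then its growth was measured against cultures receiving vehicle alone.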

[16] = at 5.0 µM (retest, dose inferred, filed as 0.5)
[17] = at 50.0 µM (retest, dose inferred, filed as 5.0)

Measured: growth inhibition

O=C1C=CC(=Nc2ccc3c(c2)Cc2cc(Cl)ccc2-3)O1
inactive: [1]; at 1.2 µM -3% | [1]; at 3.7 µM 10% | [1]; at 11.0 µM 56% | [3]; at 1.2 µM 2% | [3]; at 3.7 µM 20% | [3]; at 11.0 µM 68% | [4]; at 1.2 µM -1% | [4]; at 3.7 µM 24% | [4]; [16] 25% | [5]; at 1.2 µM 6% | [5]; at 3.7 µM 19% | [5]; [16] 34% | [5]; at 11.0 µM 68% | [6]; at 1.2 µM 10% | [6]; at 3.7 µM 32% | [7]; [16] 49% | [8]; at 1.2 µM -1% | [8]; at 3.7 µM 3% | [8]; at 11.0 µM 23% | [9]; [16] 7% | [10]; at 1.2 µM 4% | [10]; at 3.7 µM 12% | [10]; [16] 7% | [11]; at 1.2 µM 5% | [11]; at 3.7 µM 28% | [12]; at 1.2 µM 9% | [12]; at 3.7 µM 21% | [13]; at 1.2 µM 11% | [13]; at 3.7 µM 48% | [14]; [16] 32% | [15]; at 1.2 µM 10% | [15]; at 3.7 µM 36%
active: [1]; at 33.0 µM 99% | [1]; at 100.0 µM 98% | [2]; at 1.2 µM 78% | [2]; at 3.7 µM 90% | [2]; at 11.0 µM 98% | [2]; at 33.0 µM 99% | [2]; at 100.0 µM 96% | [3]; at 33.0 µM 99% | [3]; at 100.0 µM 99% | [4]; at 11.0 µM 78% | [4]; at 33.0 µM 99% | [4]; [17] 99% | [4]; at 50.0 µM 99.5% | [4]; at 100.0 µM 96% | [5]; at 33.0 µM 99% | [5]; [17] 100% | [5]; at 50.0 µM 99% | [5]; at 100.0 µM 98% | [6]; at 11.0 µM 91% | [6]; at 33.0 µM 99% | [6]; at 100.0 µM 97% | [7]; [17] 100% | [7]; at 50.0 µM 99.5% | [8]; at 33.0 µM 98% | [8]; at 100.0 µM 97% | [9]; [17] 99% | [9]; at 50.0 µM 98.2% | [10]; at 11.0 µM 96% | [10]; at 33.0 µM 99% | [10]; [17] 99% | [10]; at 50.0 µM 99.7% | [10]; at 100.0 µM 97% | [11]; at 11.0 µM 100% | [11]; at 33.0 µM 99% | [11]; at 100.0 µM 98% | [12]; at 11.0 µM 74% | [12]; at 33.0 µM 99% | [12]; at 100.0 µM 98% | [13]; at 11.0 µM 88% | [13]; at 33.0 µM 99% | [13]; at 100.0 µM 98% | [14]; [17] 99% | [14]; at 50.0 µM 84.2% | [15]; at 11.0 µM 95% | [15]; at 33.0 µM 99% | [15]; at 100.0 µM 97%
